# Tests used:
# RUNX1 [1] = target: RUNX1 (UniProt Q01196); experiment: RUNX1 binding intensity (PBM fluorescence), RUNX1 alone (arbitrary fluorescence units); higher = stronger binding; conditions: RUNX1 concentration 2 nM; ETS1 concentration 0 nM
# Procedure: (§1)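 Cooperative gcPBM on 36-bp genomic probes with neighbouring ETS1 and RUNX1 sites. Recombinant human RUNX1 (2 nM) was incubated alone or with ETS1 (25 nM) and detected with anti-RUNX1 antibody plus Alexa488 secondary. Values are medians over 4 replicate spots; the RUNX1+ETS1 data were normalised to the RUNX1-only data. The probes sit in constant array flanks that are not printed.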
# RUNX1 [2] = target: RUNX1 (UniProt Q01196); experiment: RUNX1 binding intensity (PBM fluorescence) in presence of ETS1, normalised to RUNX1-only experiment (arbitrary fluorescence units); higher = stronger binding; conditions: RUNX1 concentration 2 nM; ETS1 concentration 25 nM
# Procedure: as §1
# ETS1 = target: T1, ETS1 (UniProt P14921); experiment: ETS1 binding intensity (PBM fluorescence) in presence of RUNX1, normalised to ETS1-only experiment (arbitrary fluorescence units); higher = stronger binding; conditions: ETS1 concentration 1 nM; RUNX1 concentration 25 nM
# T1 sequence: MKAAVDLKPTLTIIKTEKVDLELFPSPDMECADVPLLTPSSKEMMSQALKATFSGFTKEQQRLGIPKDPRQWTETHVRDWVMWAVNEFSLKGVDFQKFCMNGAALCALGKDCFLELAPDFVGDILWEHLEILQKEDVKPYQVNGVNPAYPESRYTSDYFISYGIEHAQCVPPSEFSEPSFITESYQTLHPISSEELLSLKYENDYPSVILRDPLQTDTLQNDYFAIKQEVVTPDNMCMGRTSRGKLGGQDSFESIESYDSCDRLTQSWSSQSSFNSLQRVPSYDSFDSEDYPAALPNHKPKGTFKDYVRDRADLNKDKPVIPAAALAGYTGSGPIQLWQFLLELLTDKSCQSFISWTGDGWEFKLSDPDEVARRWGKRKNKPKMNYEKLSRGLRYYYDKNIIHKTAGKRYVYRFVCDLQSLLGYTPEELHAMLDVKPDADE
# 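Wherever RUNX1 binding intensity (PBM fluorescence) in presence of ETS1, normalised to RUNX1-only experiment is given: Full-length recombinant human ETS1 or RUNX1 bound to double-stranded 36-bp genomic probes on microarrays, detected by protein-specific primary antibody and Alexa488 secondary, spot fluorescence as median of four replicate spots.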
# 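Wherever RUNX1 binding intensity (PBM fluorescence), RUNX1 alone is given: Full-length recombinant human RUNX1 bound to double-stranded 36-bp genomic probes on a high-density microarray, scored as Alexa488 fluorescence per spot via anti-RUNX1 antibody, median of four replicate spots.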
# Chain of RUNX1 (Q01196 whole entry): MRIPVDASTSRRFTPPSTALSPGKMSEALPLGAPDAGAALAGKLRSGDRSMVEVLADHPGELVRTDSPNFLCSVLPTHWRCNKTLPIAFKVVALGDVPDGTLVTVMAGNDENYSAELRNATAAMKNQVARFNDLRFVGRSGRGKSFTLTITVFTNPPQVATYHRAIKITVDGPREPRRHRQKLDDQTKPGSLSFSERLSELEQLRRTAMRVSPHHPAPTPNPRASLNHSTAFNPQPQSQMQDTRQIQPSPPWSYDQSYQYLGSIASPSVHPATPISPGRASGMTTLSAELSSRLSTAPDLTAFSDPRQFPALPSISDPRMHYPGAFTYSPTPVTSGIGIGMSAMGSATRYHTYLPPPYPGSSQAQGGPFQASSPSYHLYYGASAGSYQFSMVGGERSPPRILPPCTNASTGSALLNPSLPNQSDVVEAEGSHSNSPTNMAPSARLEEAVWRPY
Sequence,RUNX1 binding intensity (RUNX1 [1]),RUNX1 binding intensity (RUNX1 [2]),ETS1 binding intensity (ETS1)
GCTGTCCGTTTCCGAGATGTTAATGCGGGGTCTTGC,866,1070,
AGGACCGGAAGTGCCCGAGGGCGGCCGCAGAACGGT,719,1320,
GATGACTTCCTCAGTTCAGGGCTATGTGCGGGGGAG,833,1060,
TCCGCCCGCGGATGCTGAGAACCGCAGCTGCACAAG,948,827,
TGACACCAGCCCTGAGGATGTGGTTCATCCTCCCAC,868,817,
TGCAGCGCATCCTGGGACGTGCGGGCGGTGCATGAG,727,923,
TGCAGTCGTGAAAAAGGAAGTGGTTAAAGTGGCTAC,753,1600,
ACCGAAAACAGGGCCTTCCGCGGTTATACAGATCCT,868,998,
TGGGTGCCGGATTCGGTGAGTGTGGTTCTCATGATG,654,895,
CAGGCTCGCCACAGGGGAAGTGGTTAGGGCGGGTCC,775,890,
GGGTGAGTATTTCCTCCTGCGGTGGGTCGGCATGTA,796,1570,
ATGGTCCAGGAAGATAAGGGCTGAAAACCACCCACT,857,824,
CGGCTAGGAAATAAAGAGCCTTCTCTCCGCGGTAGG,2270,2200,
ACAATAACAGGAAGTGGTGGGGACTGCGGTGACCTG,865,3340,
CTGAGACATCCTGATAATTCTGTGGGTTACCCCAAA,728,1280,
AATCGCGCAGTTCCGCAGCTGCCGCCCCACAACCGT,863,960,
CTCAGGTTATCTAGGAAATCTACCGCACGCTAAAGT,858,793,
GTGCCTTTTCATGTGGGATGTGGCTTCAAGGAGACC,911,822,
AGCAGGGCTCGCCGGGAAATGTGGTTTCTCCAGCCG,843,952,
CCCATTTCCGAGAGTGGCAGGGCTGGGCGCGGTGGG,978,1420,
AGCTCTAAGGTTCCGCCTGCGGGCAGCAAGCGGAGG,920,902,
GCTGCAAGGCGGAAGCAGCGCGGTCGGACGGGCATG,721,997,
TGCTGCAGCGGCGCTTCCTGGTGGTCAGGGCGCCAT,707,924,
GCTGGGCCATCCTGCCACATGCACCGCATCTCTGGG,759,878,
ACCAGAACTAAAGCGGATAGCGGTTAGAAACGCCCA,872,952,
CGGCGCGGCGGACGTTGCTGCGGTAGGACGTGCCCG,838,875,

Sequence,RUNX1 binding intensity (RUNX1 [1]),RUNX1 binding intensity (RUNX1 [2]),ETS1 binding intensity (ETS1)
TTGTTCCACCCCCGCGGAAACCGCTGCTCGCTGGGC,913,965,
AACTCCTGGCCGGAACGGCACAGACCGCACTCCCGC,938,917,
AGGCCAGACGCCTTCCGTGGTTTACGGTGAGGGTGG,884,799,
TCCACAGCCGGTTCCGGCCGGTTCCCACAAGCCCCT,844,1130,
CGGGGTTTCCTGGTGGCTGCGAGCGGTGGGGACGGC,728,1140,
CGGGCCGGATCGCCTTCGCCGCCGCCCGCCCGCAAA,979,866,
CCCGGCCCAGGAAACTTCAGACTTCACCGCAGCTTC,1060,1030,
AGTTTTCCGTCGGGCTCCCAGTGACGCCGCAGAGGT,764,1180,
CCTCCGGAACGGCGCGGGGGATTGTGGGGTGTAGGG,910,761,
CCACCTCCTCCGGACGCCGCCCGCAACTGAGCATGC,1030,1230,
TTACCCCAGGAAAAGCCTCCTCACCGCAGTGACCAG,998,905,
CCGCCCCCGGACGGTCACAGCACCCAAACCGCAGGC,2740,3240,
CCATTTCCCCCATCACTTTGAATTGTGGTTCTTCTC,1590,2920,
AGAGGCAGTTCCGGGGTGGGAACCGCGCGGAGCTTT,687,1220,
AACAGGAAGTGGTCTTAGAGATCATGCGGTTCAGAG,787,2350,
AGAGCCACATCCCGCGCAGAGGACCGCGGCGACCGG,764,927,
CACCCCCCCAGTGCAGGAAGTGGTTTTCGAGGGCAG,908,1790,
TGAGTTTTGTTTCCGATTCACCACAGAAGATACTTT,2230,2560,
CAGTGTTCCGCGTCCGGGGGTTTGTGGGAGTTGCCT,989,1120,
CACCCTGCCACTTCCCTAAACTCCCCGCACAGGCCG,1640,2140,
TAGGCGGAAAGCCCGCTAGCCTAAACCACAGAGGGT,896,872,
CGGCGCCTTCCGCAGAGGGACTGCGGCTTTCTGCGC,946,1390,
GCGGCTTTGTACGGAAACCCACACACATTGTTATTT,984,1020,
CCCCTACTTCCCTTTTTGCTGGGCCGCAGTTTCGGT,1490,2220,
GACAGTTTTCCGGCCTAGTTTGCGGCTGCTCCTGCC,830,2440,
ATGTCAGGAAGAGGCTCAGGGCTGTGGTTTCTCTGT,979,1070,

Sequence,RUNX1 binding intensity (RUNX1 [1]),RUNX1 binding intensity (RUNX1 [2]),ETS1 binding intensity (ETS1)
TATCTCCTATCTCCAGGAAGTGGTTAGCCCTAGGAG,811,1870,
ATTGCTTCCGACGCTACTCCTGCCGGGTCACCACAG,785,1020,
ACGAGAGTCTAGAGGAAACCAACCCGCAACTCACTG,892,868,
GCACGGCGGAATTTCAAATGGGGTTTTGTGGTTTCT,1220,1280,
GAAACGTCACCCAGAGGAAACCCACAAGGGGCGTGG,875,836,
AGAGGCTTCCTGAGGAACTGGTGTGGTCAGGGGAGC,740,1010,
GAAGCTCCCCAAACAGGATGTGGTTAGGGAGAGGGG,879,4090,
GAGGGAGCAGTTCCGGGTGCGGTGCGCGCCAGGGGC,1650,2060,
CCCTTCCTGTGAGGGAGGTTCCAGTTCCCACAGCGG,782,1670,
ACCACACTTCCCAGGAGTCTCTGCGGCCGCGCGGAG,938,801,
CCGGGAAACACGGGAGAGCGACCGAAACCGCAATCA,3650,4390,
ACTCACACCACGGAAACTGCGGCTCGGCAGGCTGAG,808,885,
ACGGTGCGTTTCCCCAACTACACCGCACGTCACGGA,988,827,
GCCTCCTTCCTGGGCTCCTTTAAGAGGGTGGTAACG,743,1130,
CCACCATCTTTCCGGCTCCCTCGCGACCACCACGAC,1410,1970,
CATCTCGGAAACGGACAGCAAGATCCCGCATTAACA,977,853,
CAGAGGAAGCCCACCCCATAAAAGAACCACAGATAA,1010,864,
CTTAGGACTTCCCGTAGATGGTGGTCTGTGCTAAGG,706,1050,
ATAGACCCAGCCCGTCCGGTAACCGCGCTCCTCGAT,836,913,
AGTTTCCTGAACTCAGAGCACAGTTGTGGTGCAGAA,743,1270,
AGGCTGTGGCGGAAGTGGTCGCGTTACCGCTTGTTT,712,3760,
CTGGGCGTGGGCTTCCTGCGGCTGAGTGGCAGCTTC,740,997,
TTCAGGAAATGCAAACGGCTGCAGAGACCGCAGAGG,793,1090,2490
GCGCGGCCAGAGAAAGGATGTGGTATAGCAGAAAGT,865,1040,4380
TGGACGTAACACTCAGGAAGTGGTCAACCTTGCTGC,820,1340,5810
